Source: PubChem BioAssay
Compounds with a hit are over-represented: about 3.4% of the library has one in this group of screens.
FBW7 act = activators of human E3 ligase FBW7 | Q969H0 | AID 1259310 | 650,000 tested, 0.13% active | normalized activity (activation), % at 26.1 µM | AlphaScreen FBW7–phospho-cyclin E peptide binding, activator screen; in the data active = normalized activity above about 1.9%;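 also: purified mutant Fbw7 with reduced substrate affinity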
TEAD-YAP block = TEAD-YAP interaction inhibition; HEK-TIYL cells, TEAD-Gal4/YAP UAS-luciferase luminescence; inhibition, % at 9.12 µM; 640,000 tested, 1.4% active; in the data active = inhibition above about 32%;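 also: 0% = median of test compound wells and 100% = reference inhibitor wells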
MITF inh = blocks human microphthalmia-associated transcription factor; O75030; AlphaScreen MITF homodimerization, bead proximity signal; 650,000 tested, 0.91% active; inhibition, % at 2.6 µM; AID 1259374; in the data active = inhibition above about 50%;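 also: 0% = vehicle wells with protein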
Target sequence (O75030 whole entry, looked up): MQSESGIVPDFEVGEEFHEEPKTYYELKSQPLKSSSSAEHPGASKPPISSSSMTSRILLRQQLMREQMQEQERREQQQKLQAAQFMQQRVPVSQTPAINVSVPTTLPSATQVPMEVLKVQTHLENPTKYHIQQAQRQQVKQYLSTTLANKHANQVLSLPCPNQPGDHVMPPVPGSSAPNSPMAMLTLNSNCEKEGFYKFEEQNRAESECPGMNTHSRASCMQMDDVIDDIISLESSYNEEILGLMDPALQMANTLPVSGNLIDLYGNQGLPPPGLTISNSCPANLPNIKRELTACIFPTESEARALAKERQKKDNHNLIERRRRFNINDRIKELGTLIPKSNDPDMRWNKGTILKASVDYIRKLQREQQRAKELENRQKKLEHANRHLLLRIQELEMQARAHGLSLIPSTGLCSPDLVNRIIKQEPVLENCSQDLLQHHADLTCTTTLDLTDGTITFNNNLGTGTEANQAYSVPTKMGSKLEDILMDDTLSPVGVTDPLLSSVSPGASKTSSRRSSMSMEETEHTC
GPR151 activ = activates the human receptor GPR151. PathHunter beta-arrestin GPR151 cells, luminescence. 650,000 tested, 1% active. activation, % at 11.2 µM; in the data active = activation above about 4.9%;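 also: 0% = median of compound wells and 100% = cells with positive control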
MITF inh conf = human MITF inhibition, confirmation | AID 1259372 | AlphaScreen MITF homodimerization, biotin/His-MITF beads | shares compounds with MITF inh | inhibition, % at 2.6 µM | 4,700 tested, 16% active;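 active = inhibition above a cutoff derived from the DMSO control wells, cut at about 28% in these data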;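 also: 0% = MITF dimer wells with DMSO only; inhibitors lower the bead chemiluminescence by keeping MITF from dimerizing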
AlphaScreen DR = AlphaScreen optical interference, dose response counter-screen | shares compounds with MITF inh | AlphaScreen optical interference counterscreen, cell-free | IC50, µM | 480 tested, 6% active | AID 1259373; call rule not given here
AlphaScreen intf2 = optically interferes with AlphaScreen signal. shares compounds with MITF inh. LysRS AlphaScreen counterscreen, signal interference, triplicate. inhibition, % at 2.6 µM. 4,700 tested, 7.6% active. AID 1259376;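 active = inhibition above a cutoff derived from the DMSO control wells, cut at about 30% in these data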
* marks the source's active call; other numbers are inactive results; / = no result given.

SMILES	FBW7 act	TEAD-YAP block	MITF inh	GPR151 activ	MITF inh conf	AlphaScreen intf2	others
CN(C)CC(=O)Nc1cc(N(C)C)nc2ccccc12	0	-1	62*	4	7	-5
O=[N+]([O-])c1ccccc1CN1CCN(Cc2ccc3c(c2)OCO3)CC1	0	-10	59*	0	19	36*
O=C(COC(=O)c1cc(-c2ccco2)nc2ccccc12)NC1CC1	0	7	51*	-2	40*	-3	AlphaScreen DR=>6.9
O=C(c1ccc([N+](=O)[O-])cc1)N1CCN(Cc2ccccc2Br)CC1	0	1	58*	0	-12	-3
NC(=O)c1ccc(NC(=O)CSc2nnc(-c3ccc(Cl)cc3)n2N)cc1	0	6	3	0	/	/
O=S(=O)(c1ccccc1)N1CCN(CC2CC=CCC2)CC1 (configuration not stated)	0	2	52*	0	-1	1
COc1cc(Nc2cc(Nc3ccccc3C(N)=O)ccn2)cc(OC)c1OC	0	-11	15	3	/	/
COc1ccc(NC(=O)c2ccc(Cl)c([N+](=O)[O-])c2)cc1	0	-14	-3	0	/	/
CC/C=C\C/C=C\C/C=C\C/C=C\C/C=C\CCCC(=O)O[C@H](COCCCCCCCCCCCCCCCC)COP(=O)(O)OCC[N+](C)(C)C	/	/	-6	1	/	/
COc1ccc(COC(=O)C2=C(C)NC(=O)NC2c2ccc(C)cc2)cc1 (configuration not stated)	0	22	-8	-1	/	/
CC1(C2CC2)NC(=O)N(CC(=O)Nc2ccc(S(=O)(=O)N3CCCCC3)cc2)C1=O (configuration not stated)	1	0	62*	-1	5	11
CCc1ccc(CN2CCC(C(=O)N3CCCC3)CC2)cc1	0	-1	58*	-1	14	19
COCCCNCCCOc1ccc(C(C)(C)c2ccccc2)cc1	0	5	76*	0	2	5
COc1ccc(OCCNCc2ccco2)cc1	0	0	52*	2	-18	-2
O=c1c(CN2CCCCC2)coc2ccc(Cl)cc12	0	-7	2	-1	/	/
Cc1ccsc1CN(CCO)Cc1ccccc1	0	4	22	0	/	/
O=C(NC1(c2ccccc2)CCCC1)c1ccc(Cn2cccn2)o1	0	4	6	0	/	/
O=c1[nH]c2ccccc2n1CN1CCOCC1	0	-3	90*	2	5	11
O=C(c1cc([N+](=O)[O-])ccc1Cl)n1cnc2ccccc21	0	13	20	0	/	/
NC(=O)CSc1ccc(C(N)=O)cc1[N+](=O)[O-]	0	-6	64*	0	39*	-4	AlphaScreen DR=>7.1
Cc1cc(C)nc(N2CCC(CNS(=O)(=O)c3ccc(-c4ccccc4)cc3)CC2)n1	1	11	8	-1	/	/
O=C(c1ccc(F)cc1)N1CCN(Cc2ccncc2)CC1	0	-5	63*	0	10	-7
CCOc1cc(C=O)ccc1OCCCCN1CCN(CC)CC1	0	10	71*	2	9	10
O=C(c1ccccc1)N1CCC(N2CCN(c3ccccc3)CC2)CC1	0	3	79*	0	-1	-1
O=C1c2cccnc2C(=O)N1c1ccc(F)cc1	-1	3	51*	1	2	15
SMILES	FBW7 act	TEAD-YAP block	MITF inh	GPR151 activ	MITF inh conf	AlphaScreen intf2	others
CN(Cc1ccccc1)Cc1cccnc1	0	12	40	3	/	/
Cc1cc(C)c(C)c(OCCn2ccnc2)c1	2	-10	13	-1	/	/
Cc1ccc2nc(Cl)c(C3CC(c4ccco4)=NN3C(=O)CCC(=O)O)cc2c1 (configuration not stated)	0	8	11	0	/	/
COc1ccc(Nc2ccnc3c(-c4cccc(O)c4)cnn23)cn1	0	25	13	-2	/	/
CN1CCN(CCOCCOc2ccccc2[N+](=O)[O-])CC1	0	3	78*	0	7	22
Fc1ccccc1C1CCN(Cc2ccncc2)CC1	0	3	70*	0	5	12
CCCC1=C(C(=O)OCC)C(c2ccc(OC)c(OC)c2OC)NC(=O)N1 (configuration not stated)	0	4	16	0	/	/
C=CCn1c(SCC(=O)NCc2ccc3c(c2)OCO3)nc2scc(-c3ccccc3)c2c1=O	0	2	57*	-1	12	9
CCCc1ccc(Oc2c(C(F)(F)F)oc3c(C)c(O)ccc3c2=O)cc1	0	1	11	-1	/	/
Cc1cc(Cl)nc2ccc(O)cc12	0	10	13	0	/	/
Brc1c(OCCCCn2ccnc2)ccc2ccccc12	0	-20	78*	-2	-11	-3
O=C(CN1CCC(c2ccncc2)CC1)Nc1ccc(N2CCCCC2)cc1	0	6	8	0	/	/
CCN(Cc1ccncc1)Cc1ccc2c(c1)CN(C(=O)c1cnn(CC)c1)CCO2	0	4	-5	0	/	/
CC(C)N(C(=O)COC(=O)c1c(F)cccc1Cl)C(C)C	1	7	-1	1	/	/
Cc1oc(C(=O)O)cc1CSCCSCc1cc(C(=O)O)oc1C	-1	1	52*	1	42*	16	AlphaScreen DR=>6.5
Cc1cc(NC(=O)c2ccc(Cl)cc2)n(-c2nc(-c3cccs3)cs2)n1	0	2	9	1	/	/
O=C(N/N=C/c1cc(Br)c(Br)s1)c1ccncc1	-1	15	1	0	/	/
CCOC(=O)C1C(c2ccc(F)c(F)c2)NC(=O)N(C)C1(O)C(F)(F)F (configuration not stated)	0	5	-25	3	/	/
O=S(=O)(c1ccc(Cl)cc1)N1CCN(Cc2cccc(F)c2)CC1	0	-7	64*	-1	-2	7
CCCCNC(=O)CSc1nc(O)c(CC)c(=O)[nH]1	0	1	-10	0	/	/
O=C1Nc2c(C(=O)O)cccc2C1=O	0	2	71*	-3	68*	10	AlphaScreen DR=>7.9
O=C(Cc1cccc(C(F)(F)F)c1)Nc1ccccc1	0	10	-19	1	/	/
C=CCn1c(=O)c2c3c(sc2n2c(Nc4ccc(C(=O)OCC)cc4)nnc12)CCC3	1	11	9	-2	/	/
CN(C)c1cccc(Nc2cc(C(=O)NCCc3ccc(O)cc3)c3ccccc3n2)c1	0	0	70*	1	-3	3
CCSc1nnc(NC(=O)c2cc(S(=O)(=O)N3CCCCC3)ccc2Cl)s1	0	-7	57*	-1	12	16
O=C(NC1CCCC1)C1CCCN(C(=O)N2CCOc3ccccc32)C1 (configuration not stated)	0	10	3	1	/	/
COCCCNC(=S)NNC(=O)c1ccccn1	-1	12	114*	1	113*	100*
O=C1CSC(=Nc2cccc(Br)c2)N1	1	-5	53*	0	-21	-8
Cc1csc2nc(-c3ccc(NS(=O)(=O)N(C)C)cc3)cn12	0	2	13	0	/	/
O=C(CN1CCN(C(=O)c2cnccn2)CC1)c1cccs1	0	-2	53*	-1	4	16
